Results filed as inconclusive are left out. Calls of active or inactive are those of the source. The calls were made as follows: active = hit-call score of the fitted dose curve at least 0.9, where 1 is the maximum; inconclusive = response in the unintended direction; inactive = score below 0.9.

human RAR-related Orphan Receptor beta (RORb), RORB (gene 6096), sequence (Q92753 whole entry, looked up): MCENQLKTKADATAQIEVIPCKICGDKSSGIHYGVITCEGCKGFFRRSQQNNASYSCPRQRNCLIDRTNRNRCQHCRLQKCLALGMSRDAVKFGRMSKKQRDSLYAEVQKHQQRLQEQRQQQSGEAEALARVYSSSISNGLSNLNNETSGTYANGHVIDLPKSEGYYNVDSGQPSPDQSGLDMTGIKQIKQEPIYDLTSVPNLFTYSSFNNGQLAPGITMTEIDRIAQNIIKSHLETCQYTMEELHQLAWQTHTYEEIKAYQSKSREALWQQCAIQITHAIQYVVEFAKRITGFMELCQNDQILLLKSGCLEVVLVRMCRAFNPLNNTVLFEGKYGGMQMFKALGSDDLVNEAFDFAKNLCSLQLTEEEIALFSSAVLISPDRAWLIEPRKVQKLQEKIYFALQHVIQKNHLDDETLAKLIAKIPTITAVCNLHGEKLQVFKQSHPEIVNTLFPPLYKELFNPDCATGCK

The experiment concerns the target human RAR-related Orphan Receptor beta (RORb), RORB (gene 6096) (UniProt Q92753). Put plainly: ATG_RORb_TRANS: Attagene TRANS-FACTORIAL HepG2 Assay for human RAR-related Orphan Receptor beta (RORb) (AID 2283010). As for the experimental part: ATG_TRANS is a cell-based, multiplexed-readout assay that uses HepG2, a human liver cell line, with measurements taken at 24 hours after chemical dosing in a 24-well plate.ATG_RORb_TRANS is one of 30 assay component(s) measured or calculated from the ATG_TRANS assay. It is designed to make measurements of mRNA induction, a form of inducible reporter, as detected with fluorescence intensity signals by Reverse transcription polymerase chain reaction (RT-PCR) and Capillary electrophoresis technology.Data from the assay component ATG_RORb_TRANS was analyzed into 1 assay endpoint. This assay endpoint, ATG_RORb_TRANS, was analyzed in the positive analysis fitting direction relative to DMSO as the negative control and baseline of activity. Using a type of inducible reporter, measures of mRNA for gain-of-signal activity can be used to understand the reporter gene at the transcription factor-level as they relate to the gene RORB. Furthermore, this assay endpoint can be referred to as a primary readout, because this assay has produced multiple assay endpoints where this one serves a reporter gene function. To generalize the intended target to other relatable targets, this assay endpoint is annotated to the nuclear receptor intended target family, where the subfamily is orphan.
Human liver HepG2 cells are transiently transfected with multiple reporter transcription units (MRTUs) in 6-well plates using FuGene 6 reagent (Roche; 3 ml FuGene/1 mg DNA). The MRTU constructs are regulated by a cis-regulating element (promoter). […] A major difference between the CIS and TRANS system is that in CIS activities of endogenous TFs are measured, whereas the TRANS assay evaluates changes in activities of exogenous, chimeric NR-Gal4 proteins. […] At the end of 24 hour incubation, total RNA was isolated using TriZol reagent (Invitrogen). The isolated RNA is then reverse-transcribed using oligo(dT) primer and Mo-MLV reverse transcriptase (Invitrogen) with DNAse I (Ambion) treatment for 30 min. The one-tenth of the produced cDNA was amplified by PCR using Taq DNA polymerase (Invitrogen) and two reporter sequence-specific primers. The PCR products were fluorescently labeled by primer extension with 6-arboxyfluorescein (6-FAM) 5'-labeled reporter sequence-specific primer (2 min at 95 C, 20 s at 68 C and 10 min at 72 C) and these products were digested with 5U of HpaI (New England Biolabs) for 2h at 37 C. The fragments were purified using Qiaquick PCR columns (Qiagen), analyzed on an ABI 3130xL genetic analyzer (Applied Biosystems) with peak positions identified by using a set of X-rhodamine (ROX)-labeled MapMarker1000 molecular weight standards (BioVentures). The raw capillary electrophoresis data was processed using Attagraph software (Attagene).
`C[Si]1(C)O[Si](C)(C)O[Si](C)(C)O[Si](C)(C)O1`: the compound was called inactive.

As for `Nc1nc(N)c2nc(CNc3ccc(C(=O)N[C@@H](CCC(=O)O)C(=O)O)cc3)cnc2n1`, the compound was called inactive.

In the case of `CCOc1ccc2c(c1)C(C)=CC(C)(C)N2`, the result was inactive.

For `NCCO`, the compound was called inactive.

Regarding `Cc1ccc(C)c(O)c1C`, the outcome was inactive.

`O=C(O)CCCCC(=O)O`: the call was inactive.

For `O=C(O)Cc1ccccc1Nc1c(Cl)cccc1Cl`, the outcome was inactive.

In the case of `Nc1ccccc1N`, the result was inactive.

As to `CCCCOC(=O)CCCCCCCCC(=O)OCCCC`, the compound was classed as inactive.

As to `CC1(C)NC(=O)NC1=O`, the compound was classed as inactive.

With `Cc1cc(=O)[nH]c(=S)[nH]1`, the result was inactive.

As to `C=CCc1ccc(O)c(OC)c1`, the compound was classed as inactive.

Consider `NCC1(Cc2noc(=O)[nH]2)CCCCC1`, for which the call was inactive.

Take `CCCCCCCC=O`: the result was inactive.

Turning to `FC(F)(F)C(F)(F)C(F)(F)C(F)(F)C(F)(F)C(F)(F)CCI`, the compound was classed as inactive.

Take `C=CCOC(=O)c1ccccc1C(=O)OCC=C`: the compound was classed as inactive.

As for `CCOC(=O)CCC(=O)OCC`, the outcome was inactive.

In the case of `CCCCc1ccc2c(n1)[C@@H](c1ccc(OC)cc1C[C@H](C)C(=O)O)[C@H](C(=O)O)[C@H]2c1ccc2c(c1)OCO2`, the call was inactive.

For the compound `Cc1c(C(=O)O)c(O)cc2c1C(=O)c1c(O)c([C@@H]3O[C@H](CO)[C@@H](O)[C@H](O)[C@H]3O)c(O)c(O)c1C2=O`, the call was inactive.

Regarding `COc1ccc2c(c1)c(CC(=O)O)c(C)n2C(=O)c1ccc(Cl)cc1`, the compound was classed as inactive.

Turning to `O=c1[nH]cc(F)c(=O)[nH]1`, the compound was classed as inactive.

Consider `CC(=O)OC/C=C(\C)CCC=C(C)C`, for which the outcome was inactive.

For the compound `COc1cc(C=O)ccc1O`, the call was inactive.

For `CN1CCCC1=O`, the outcome was inactive.

Take `O=C(N[C@@H](Cc1ccccc1)[C@@H](O)C(=O)N1C[C@@H](O)[C@@H](O)C1)c1cc2cc(Cl)ccc2[nH]1`: the result was inactive.

For the compound `CCCc1cc(=O)[nH]c(=S)[nH]1`, the compound was called inactive.

In the case of `Oc1ccc2ccccc2c1N=Nc1ccccc1`, the compound was classed as inactive.

In the case of `CCNc1cccc(C)c1`, the outcome was inactive.

Consider `O=c1c(O)c(-c2ccc(O)c(O)c2)oc2cc(O)cc(O)c12`, for which the compound was called inactive.

Regarding `COCCOCCOC`, the outcome was inactive.

On to `CCCCC(CC)COC(=O)CC(C(=O)OCC(CC)CCCC)S(=O)(=O)O` (configuration not stated), for which the compound was called inactive.

Regarding `CCCCCCC(=O)OCC`, the result was inactive.

Source of the values: PubChem BioAssay (EPA / NIEHS).
